HCT116 PTEN-null = PTEN-deleted cell growth suppression; actives 1.2% (n = 140,000); HCT116 PTEN-null viability, CellTiter-Glo, 60 h; stronger effect = lower value; viability, % at 10 µM;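 active = viability at or below a set limit, 4 SD under the median of all tested compounds, cut at about 3.7% in these data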;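 note: PTEN knockout HCT116 line with beta catenin targeted HCT116 as companion control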
Insulin prom up = MIN6 insulin promoter up-regulation | MIN6 insulin promoter-GFP reporter, high-content imaging; stronger effect = higher value | actives 0.3% (n = 190,000) | z-score at 5 µM | AID 1625;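 active = z-score above 3 at 5 µM with at least 500 cells counted in the well; inconclusive = wells under 500 cells, flagged as cytotoxic or low count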
Insulin prom inh = TRM-6 insulin promoter activity inhibition; inhibition, % at 2 µM; actives 0.9% (n = 130,000); TRM-6 cells (human fetal islet line), insulin promoter-eGFP reporter, imaging; reporter expression induced with tamoxifen;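 active = inhibition above the mean plus 3 SD, with well images judged a real hit on visual review, cut at about 60% in these data, passing the limit was not always enough; inconclusive = inhibition over the cutoff but images rejected on review; inactive = inhibition not above the cutoff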
bCat KO growth = beta-catenin-lacking colon tumor cell growth suppression; HCT116 beta-catenin knockout viability, CellTiter-Glo, 60 h; stronger effect = lower value; viability, % at 10 µM; actives 1.5% (n = 140,000); AID 818;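 active = viability at or under a set limit, the compound median less 4 SD, cut at about 6% in these data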;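 note: 0% = Hyamine 1622 control at 20 µM and 100% = untreated cell control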
L major viab = inhibitors of Leishmania major promastigote growth; inhibition, % at 10 µM; actives 9% (n = 200,000); AID 1063; Leishmania major promastigotes, resazurin fluorescence viability; in the data active = inhibition above about 50%;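 note: promastigotes grown with compound for 44 hours at 28 °C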
Autophagy mod = modulators of autophagy; actives 0.98% (n = 190,000); calls only at 10 µM (by protocol); MEF GFP-LC3 puncta imaging; test concentration mostly 10 µM; AID 463193;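 active = percentage of spot-positive cells more than 3 SD above its plate mean, without a fluorescence outlier flag or 80% toxicity; inconclusive = no clear call, values can overlap the other calls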;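 note: spot-positive cell cutoff set from DMSO-treated cells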
The depositor's hits bear a star; i = inactive; ? = inconclusive; / = no result shown; + = active, no number. In the library only some 9.6% were active in any assay of this set; here they are far more common.

SMILES	HCT116 PTEN-null	Insulin prom up	Insulin prom inh	bCat KO growth	L major viab	Autophagy mod
CCN(CC)CCNC(=O)c1ccc(Sc2ccc(C)cc2)c(NC(C)=O)c1	/	0.63	/	/	-2	i
CCOC(=O)/C(C#N)=C/c1ccc(OCC(=O)Nc2ccc(C)c(C)c2)c(OC)c1	94	-0.22	11	102	52*	i
CCCOc1ccc2ccccc2c1/C=N/n1c(C)nnc1-n1nc(C)cc1C	22	-5	-31	23	51*	i
CCC(NC(=O)c1ccccc1NC(=O)c1ccccc1)C(=O)O (stereo unspecified)	98	0.3	/	101	65*	i
N#CC1=C(SCc2ccccc2)NC(=O)CC1c1cccc(O)c1 (stereo unspecified)	/	0.31	/	75	62*	i
CCOC(=O)c1cc(=O)n(-c2ccc(Cl)cc2C)[nH]1	95	-0.13	-6	99	55*	i
COc1ccc(-c2c(C#N)c(C)nc3c2C(=O)c2ccccc2-3)cc1	90	-0.45	89*	94	3	i
COc1ccc(C2(O)CN(c3ccc(C)cc3)C3=[N+]2CCCC3)cc1 (stereo unspecified)	/	-1.8	36	/	-1	i
O=C1CCCC2=C1C(c1ccc(Cl)cc1)n1c(s/c(=C\c3ccc4ccncc4c3)c1=O)=N2 (stereo unspecified)	30	0.37	-18	32	98*	i
Cc1onc(-c2ccccc2Cl)c1C(=O)N(C)C1CCCCC1	71	?	/	64	78*	i
CCCCC1C2C(=O)N(c3ccccc3)C(=O)C2ON1c1ccccc1 (stereo unspecified)	/	-0.49	/	/	/	/
CC(=O)N1CC=CC1(CC(C)C)C(=O)NCCN1CCOCC1 (stereo unspecified)	90	0.77	48	95	-5	i
COc1ccccc1NS(=O)(=O)c1cccc(C(=O)N/N=C(\C)c2ccc3c(c2)OCCO3)c1	88	-0.16	-18	92	99*	i
O=C(Cn1c(=O)oc2cc(S(=O)(=O)N3CCCC3)ccc21)NCc1ccc(F)cc1	90	0.65	/	79	98*	i
CCOc1ccc(NC(=O)Cn2c(=O)oc3ccccc32)cc1	95	3.6*	7	96	-6	i
Cc1cc(C)c2oc(C(=O)Nc3ccc(S(=O)(=O)N4CCC(C)CC4)cc3)cc(=O)c2c1	67	-0.22	-8	64	87*	i
COc1cc(/C=C2/C(=O)N(c3ccccc3)N=C2C)ccc1OS(=O)(=O)c1ccccc1	87	0.87	6	98	87*	i
COc1ccc(C2CC(c3ccc4ccccc4c3)=NN2C(=O)CSc2ncccn2)cc1 (stereo unspecified)	56	-0.38	/	68	30	i
O=C(Cc1cccs1)N(c1ccc(Br)cc1)C1C=CS(=O)(=O)C1 (stereo unspecified)	/	1	-83	/	-7	i
CC(C)CCNC(=O)[C@H](CSCc1ccccc1)N1Cc2ccccc2C1=O	88	-0.8	10	93	-1	i
COc1ccc(CCNC(=O)N2CCOCC2)cc1	99	/	-75	99	-4	i
N#CC1=C(N)N(c2ccc(Oc3ccccc3)cc2)C(=O)C1	110	-0.14	-6	103	91*	i
Cc1ccccc1CN1CCN(CC2CC3C=CC2C3)CC1 (stereo unspecified)	81	0.05	-4	81	87*	i
Cc1cccc2cc(C#N)c(SCCN3CCCCC3)nc12	/	/	-53	/	100*	+
OCC1(CCCc2ccccc2)CCN(C2CCSCC2)CC1	/	1.3	/	/	84*	i
SMILES	HCT116 PTEN-null	Insulin prom up	Insulin prom inh	bCat KO growth	L major viab	Autophagy mod
O=C(Nc1ncc(Cc2cccc(C(F)(F)F)c2)s1)c1ccc(-c2cccc([N+](=O)[O-])c2)o1	45	-0.83	/	39	91*	i
CC(CCc1ccccc1)NCC(O)COc1ccccc1 (stereo unspecified)	/	2	/	/	83*	i
CC(C)Cc1nnc(NC(=O)CCC(=O)N2CCN(S(=O)(=O)c3ccccc3)CC2)s1	94	0.55	3	97	52*	i
CCCCCCn1c(CN2CCCCC2C)nc2c1c(=O)n(C)c(=O)n2C (stereo unspecified)	10	-0.46	-69	6.0*	15	i
O=C(C1CCN(S(=O)(=O)N2CCC3(CC2)OCCO3)CC1)N1CCN(Cc2ccccc2)CC1	105	-0.22	-34	96	-8	i
CCn1cc(C(=O)Nc2ccc3c(c2)OCCO3)c2cc(OC)c(OC)cc2c1=O	83	1.1	/	93	51*	/
CC(=O)NC(CCS(C)(=O)=O)C(=O)Nc1ccc(Cl)c(Cl)c1 (stereo unspecified)	103	0.45	-60	94	-7	i
COc1ccc(C2c3c(-c4ccccc4O)n[nH]c3C(=O)N2CCc2ccc(OC)c(OC)c2)cc1 (stereo unspecified)	67	-1.1	/	77	89*	i
O=C(Cn1nnc(-c2ccccc2Cl)n1)N1CCN(S(=O)(=O)c2ccc(Cl)cc2)CC1	72	0.45	-71	83	99*	i
Cc1ccc(NCc2nc3ccccc3n2C)cc1	98	0.93	14	94	5	i
CN(Cc1ccccc1)C(=O)CN(c1ccc(F)cc1)S(=O)(=O)c1ccc2c(c1)OCCO2	84	/	54	84	95*	i
Cc1ccc(Cl)cc1N1CCN(Cc2nnnn2Cc2ccco2)CC1	74	/	-36	80	5	i
O=C(C1=C[C@@H](c2ccc3c(c2)OCO3)C[C@@H](OCCCCO)O1)N1CCN(Cc2ccc3c(c2)OCO3)CC1	/	-0.66	/	/	23	i
COc1ccc(CCc2nnc(CCC(=O)N(C)Cc3ccncc3C)o2)cc1	/	/	22	/	1	i
Cc1ccc(S(=O)(=O)N(CC(=O)NCc2ccco2)Cc2ccccc2F)cc1	98	0.04	-46	91	93*	i
Cc1ccc(-c2oc3ccccc3c(=O)c2OCC(=O)O)cc1	/	-0.61	/	/	2	i
O=C(C[n+]1ccccc1)Nc1ccccc1C(=O)O	/	0.57	0	/	-2	i
COc1cc(CC(=O)Nc2ccc3c(c2)CCC3)cc(OC)c1OC	75	-0.46	-65	64	89*	i
COc1cccc(C2=NOC(C(=O)NC(C)C)C2)c1 (stereo unspecified)	107	-0.54	/	96	-6	i
CCOc1cc(/C=N/NC(=O)CN2CCOCC2)ccc1OCc1ccccc1	104	-0.32	/	99	6	i
CC1CCCCN1S(=O)(=O)c1ccc(N(C(=O)c2cnccn2)C(C(=O)NC2CCCCC2)c2cccs2)cc1 (stereo unspecified)	82	0.01	-9	80	14	i
O=S1(=O)Nc2c(ccc3cccnc23)-c2ccccc21	2.3*	0.62	/	4.7*	99*	i
CCOC(=O)COc1ccc2ccccc2c1/C=C/[N+](=O)[O-]	2.6*	0.45	21	3.3*	90*	i
COc1cc(/C=C/C(=O)c2ccc(O)cc2)ccc1OCC#N	1.7*	0.46	14	2.7*	99*	i
COc1ccc2cnn(CCOc3ccccc3)c(=O)c2c1OC	108	0.86	/	104	87*	i
C=CCc1c(C)nc(-c2ccccc2)nc1N/N=C/c1ccncc1	/	-0.74	-44	/	68*	i
O=C(c1cccs1)N1CCN(C2CCCCC2)CC1	100	0.13	-22	91	83*	i

High-throughput results (PubChem BioAssay)
